In the library only some 11% were active in any assay of this set; here they are far more common.
Tau fibril FP: tau fibrillization inhibition (FP); 280,000 tested, 0.39% active; P10636; Potency, µM (titrated, usually from 57.7 µM), without a hit: at the highest dose activity, negative = inhibition, hits mostly inhibitors; K18 P301L tau heparin fibrillization, Alexa594 FP, 6 h; note: potency is the fitted concentration of half-maximal effect; nearly all actives have a fitted effect of over 55% in size
Target sequence (P10636 561-689 P618L limits assumed): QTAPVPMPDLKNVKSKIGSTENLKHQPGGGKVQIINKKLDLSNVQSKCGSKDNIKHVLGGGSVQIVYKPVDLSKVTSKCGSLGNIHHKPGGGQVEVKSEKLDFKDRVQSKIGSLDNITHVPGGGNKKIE
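Steps: dispense K18 P301L tau (15 uM plus 0.24 uM Alexa 594 tracer, final) in pH 7 sodium acetate; add compound; add heparin (20 uM final); incubate 6 hr, 37 C; add ThT (30 uM final); after 1 hr ambient, read FP.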
G9a block: inhibitors of human histone lysine methyltransferase G9a. Q96KQ7. Potency, µM (top dose mostly 102 µM), inactives show at the top dose activity, negative = inhibition, hits mostly inhibitors. G9a H3K9 monomethylation, AlphaScreen, 2 h. 350,000 tested, 8.8% active; note: potency is the fitted concentration of half-maximal effect; nearly all actives have a fitted effect of over 75% in size
Target sequence (Q96KQ7 913-1193 limits assumed): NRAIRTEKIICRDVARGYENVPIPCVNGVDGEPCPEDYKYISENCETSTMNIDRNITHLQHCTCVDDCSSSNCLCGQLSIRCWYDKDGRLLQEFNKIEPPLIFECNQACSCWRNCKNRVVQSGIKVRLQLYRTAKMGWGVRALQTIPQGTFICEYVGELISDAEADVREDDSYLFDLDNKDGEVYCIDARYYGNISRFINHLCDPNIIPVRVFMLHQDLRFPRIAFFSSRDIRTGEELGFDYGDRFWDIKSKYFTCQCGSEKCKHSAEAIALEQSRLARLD
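Signal arises when biotinylated H3K9 peptide, once monomethylated, bridges streptavidin donor and antibody-captured acceptor beads. Enzyme at 20 nM was preincubated 15 min with test compounds; peptide 500 nM and SAM 20 uM then reacted for 2 h.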
Coupling enz: coupling enzyme interference in Giardia aldolase counter-screen. AID 2472. 290,000 tested, 0.67% active. activity change, negative = inhibition, % at 58.2 µM, hits read low. coupling enzyme system counterscreen, AmpLite Red fluorescence; in the data active = activity change below about -30%
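Final compound at 57.5 uM, incubated 10 min at RT with coupling enzyme reagent (glyceraldehyde-3-phosphate), then 20 min with substrate and AmpLite Red detection. Fluorescence read at 525/598 nm; tests interference with the coupling assay, not aldolase inhibition.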
Tau fluor counter: counter-screen for tau fibril formation inhibitors. tau K18 P301L Alexa594 fluorescence, heparin fibrillization. Potency, µM (highest dose often 57.7 µM), for inactives: top-dose activity change, negative = decrease. 280,000 tested, 0.93% active. AID 1463; note: potency is the fitted concentration of half-maximal effect; nearly all actives have a fitted effect of over 55% in size
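Human K18 P301L tau (15 uM unlabeled plus 0.24 uM Alexa 594-labeled, final) in 100 mM sodium acetate pH 7 was mixed with compound and 20 uM heparin and incubated 6 hr at 37 C.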
Sfp PPTase inh: Sfp phosphopantetheinyl transferase inhibition; Potency, µM, for the others: largest response in the series, negative = inhibition, actives largely listed as inhibitors; AID 1490; Biochemical Sfp PPTase activity, qHTS; 310,000 tested, 3.5% active; Q9F4F7;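 note: the enzyme is Sfp with the accession as filed and its product quenches rhodamine fluorescence; potency is the fitted concentration of half-maximal effect; 0% = enzyme reaction without inhibitor and -100% = no enzyme wells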
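Buffer: 50 mM Hepes-Na pH 7.6, 10 mM MgCl2, 0.01% Nonidet P-40, 0.01% BSA. Enzyme 15 nM, pre-exposed to compound 15 min; substrates then added and fluorescence change tracked over 30 min.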
Tau fibril ThT: blocks human tau fibril formation measured by thioflavin T; recombinant tau K18 P301L, heparin-induced fibrillization, ThT fluorescence; P10636; 270,000 tested, 2.1% active; AID 1460; Potency, µM (series often up to 57.4 µM), inactives show at the top dose activity, negative = inhibition, usual class: inhibitors; note: potency is the fitted concentration of half-maximal effect; nearly all actives have a fitted effect of over 55% in size
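ThT emission at 510 nm, taken 1 hr after adding 30 uM dye, quantifies aggregates formed when 20 uM heparin acts on human tau K18 P301L for 6 hr at 37 C.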
* marks the source's active call; other numbers are inactive results; u = inconclusive; x = no result given; [ ] = dose if it differs, or a comment. Unless noted, calls come from the whole dose curve; as a rule, active = well fitted curve in the direction sought with a large enough effect; inconclusive = small, poorly fitted or top-dose-only effect, or another doubt; inactive = no such curve, though single readings can be large; an effect the other way counts as inactive or inconclusive. Unless noted, % is set by controls: 0 for no effect and ±100 for the full control effect.

SMILES	Tau fibril FP	G9a block	Coupling enz	Tau fluor counter	Sfp PPTase inh	Tau fibril ThT
CCOC(=O)c1sc(=S)n(CC)c1NC(=O)c1ccccc1	3%	-42%	3	0%	23%	6%
CC(=O)CNc1ccc(S(=O)(=O)N/N=C/c2ccccc2)cc1	-6%	6.3µM*	1	0%	-4%	-2%
N=C(N)N1Cc2ccccc2C(O)C1 (centres undefined)	x	x	-1	x	-4%	x
COc1ccc(NC(=O)CN(C)C(=O)c2cccc(S(=O)(=O)Nc3ccc(OC)cc3)c2)cc1	x	21%[0.501 µM]	x	x	x	x
COc1ccc(NCCNc2ccc(OC)cc2)cc1	-7%	9%[0.0925 µM]	-35*	-19%	-3%	u
Cc1c(NC(=S)N/C(=N/S(=O)(=O)c2ccc(Cl)cc2)c2ccccc2)c(=O)n(-c2ccccc2)n1C	-4%	u	0	-3%	35µM*	2%
Cc1cc(Br)ccc1OCCCCNC(C)(C)C	-1%	x	3	-4%	-24%	-10%
CSc1ncccc1C(=O)Nc1ccc(F)c(F)c1F	-12%	-18%	0	-7%	10%	-3%
CC1=C(C(=O)Nc2ccc(C)cc2C)C(c2ccc(O)cc2)n2nc(SCC(=O)c3ccc(C)cc3)nc2N1 (centres undefined)	u	-4%[59 µM]	x	13%	x	u
O=[N+]([O-])c1cccc(S(=O)(=O)N/N=C\c2ccc3c(c2)OCO3)c1	x	-12%	3	x	-1%	x
Cc1ccc(OC(C)C(=O)N2CCN(CCc3ccncc3)CC2)cc1C (centres undefined)	2%	-27%[59 µM]	x	-1%	x	-5%
Cc1ccc(-n2c(=S)[nH]c3[nH]ncc3c2=O)cc1	9%	35µM*	-1	8%	-25%	1%
C/C(=N\Nc1nc2ccccc2s1)c1ccc2c(c1)OCO2	-1%	u	4	u	-28%	u
CC(C)NC(=O)N1CC[C@@]2(CCCN(C(=O)c3csnn3)C2)C1	x	3%[12.7 µM]	4	x	12%	x
O=C(N/N=C1/C[C@@H](O)[C@@H](O)[C@@H]2[C@@H]3C(=O)N(c4cccc(Oc5ccccc5)c4)C(=O)[C@H]3CC[C@H]12)OCc1ccccc1	u	x	1	-26%[11.6 µM]	11%	-17%[11.5 µM]
CC(C)C(OC(=O)CN1C(=O)c2ccccc2C1=O)C(=O)NC1CCCCC1 (centres undefined)	x	-6%[59 µM]	0	x	-1%	x
CC(CN1CCN(C)CC1)OC(=O)c1ccccc1Cl (centres undefined)	0%	50µM*	0	3%	-8%	0%
CCN(CC)c1ccc(/C=N/N2CCN(Cc3ccccc3)CC2)cc1	6%	10µM*	-3	u	-17%	u
Cc1[nH]c2ccccc2c1/C=N/NC(=O)c1ccccc1	x	15%	1	x	-3%	x
C/C(Cn1cnc([N+](=O)[O-])n1)=N\NC(=O)c1ccccc1O	-1%	u	-3	-6%	-11%	-16%
O=C(O)C1OC(Oc2cc3oc(-c4ccccc4)cc(=O)c3c(O)c2O)C(O)C(O)C1O (centres undefined)	-5%	40µM*	-13	-23%	8.9µM*	u
CN(CC(=O)Nc1cccc(F)c1)C(=O)c1ccc(N2CCCCC2)c([N+](=O)[O-])c1	x	14%[0.501 µM]	x	x	x	x
Cc1cccnc1NC(=O)CCNC(=O)c1ccc(Cl)cc1	x	x	1	x	31%	x
COc1cccc(N2C(=O)CSC23C(=O)N(CC(=O)NCc2ccc(C)cc2)c2ccccc23)c1 (centres undefined)	-6%	-6%[59 µM]	x	-13%	x	-4%
CC(C)(C)CNc1cc(N2CCOCC2)ccc1[N+](=O)[O-]	0%	32µM*	-2	-23%	1%	u
SMILES	Tau fibril FP	G9a block	Coupling enz	Tau fluor counter	Sfp PPTase inh	Tau fibril ThT
COc1ccc(CCn2c(NN)nc3c2c(=O)[nH]c(=O)n3C)cc1	u	x	-24	u	50µM*	x
COc1ccc(OC)c2sc(N(Cc3cccnc3)C(=O)c3ccco3)nc12	-9%	-6%[59 µM]	x	-15%	x	-5%
Clc1cc(Br)ccc1OCCn1ccnc1	-3%	8.9µM*	4	-11%	-17%	-13%
C=CCSC1=C(C#N)C(c2ccc(C(C)C)cc2)CC(=O)N1 (centres undefined)	7%	45µM*	-1	-13%	45µM*	-13%
Cc1ccc(-c2ccc(/C=C3/NC(=O)NC3=O)o2)cc1[N+](=O)[O-]	u	u	0	-27%	u	u
Cc1cccc(C)c1OCC(O)CNC(C)C (centres undefined)	-10%	u	-3	-6%	6%	3%
COc1ccc(-c2cnc3n2CCCCC3)cc1	-2%	-16%	0	-6%	20%	-10%
CCNc1cc(N2CCN(C3CCCCC3)CC2)c2noc3c2c1C(=O)c1ccccc1-3	0%	u	x	-23%	x	u
CCN1CCN(CCCOc2ccccc2-c2ccccc2)CC1	3%	x	1	9%	u	2%
O=c1oc2c3c(ccc2c2ccccc12)OCN(Cc1cccc(Cl)c1)C3	3%	0.89µM*	x	u	x	u
Cc1ccc(C(=O)N2C(=S)C(c3ccc(F)cc3)=NC23CCN(C)CC3)cc1	5%	7.9µM*	0	-7%	u	u
CCOC(=O)c1sc(N)nc1C(C)C	-1%	u	2	5%	45µM*	1%
CC(C)c1ccc(CCNC(=O)CSC(=S)N2CCCC2)cc1	x	16µM*	x	x	x	x
Cn1c(=O)c2[nH]c(Br)nc2n(C)c1=O	x	-41%[12.7 µM]	x	x	5%	x
